Screen size: about 190,000 compounds; about 2,000 (1.1%) were called active. The list comes from a sample in which actives are over-represented; it also holds similar structures and randomly drawn compounds. Values without a mark were called inactive.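 How the source made its calls: active means activation above a set limit, based on mean plus 3 SD of controls (cut at about 140% in these data); inconclusive means one replicate above the limit, the other below; inactive means the rest.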
Experiment: activators of APP 5'UTR luciferase reporter, primary screen, SH-SY5Y cells (AID 1276)
Conditions: SH-SY5Y APP 5'UTR luciferase reporter, luminescence; at 2 µM; hits give high values; zero percent = DMSO vehicle wells

Row | SMILES | activation
1 | CCC(=O)N(Cc1cc2ccccc2[nH]c1=O)c1ccc(OC)cc1 | -4.49%
2 | O=C(Nc1ccc(Cl)cn1)c1ccc2c(c1)OCCO2 | 199% (active)
3 | Clc1ccc(Nc2nc(-c3cccs3)cs2)nc1 | 135% (active)
4 | COc1ccccc1N1CCN(c2ccc([N+](=O)[O-])nc2)CC1 | 0.38%
5 | O=C(OCc1ccc([N+](=O)[O-])cc1)c1ccccn1 | -1.07%
6 | O=C(CSC(=S)N1CCOCC1)c1ccccc1 | 139% (active)
7 | Nc1nc(NCCCN2CCOCC2)nc(Nc2ccccc2)c1[N+](=O)[O-] | -12.2%
8 | COc1ccccc1CNC(=O)c1ccc(SC)cc1OC | -5.82%
9 | CCN(CC)CCn1c(/N=C/c2cc(Br)ccc2O)nc2ccccc21 | -4.24%
10 | O=C(O)Cc1sc(-c2ccccc2)nc1-c1cccs1 | 2.54%
11 | COc1ccc(OC)c(C(=O)CSc2nnc(-c3cccs3)o2)c1 | -1.75%
12 | COc1ccc2nc(SCc3ccccc3)nc(C)c2c1 | 170% (active)
13 | O=C(CN1CCN(c2ncccn2)CC1)Nc1ccccc1C(F)(F)F | -6.86%
14 | COc1ccc(C(=O)NC2CCN(C(=S)Nc3ccccc3)CC2)cc1 | -16.7%
15 | Nc1ccc(-c2nnc(-c3ccc(-c4ccccc4)cc3)o2)cc1 | 79.7%
16 | O=C(Cc1ccc(F)cc1)N/N=C/c1ccc2c(c1)OCO2 | 42.8%
17 | CC(C)CC(=O)NC(=S)NCc1ccccc1 | 9.6%
18 | O=c1c2c(nc3nc[nH]n13)CCC2 | 3.94%
19 | O=C(O)c1ccc(NC(=O)c2cn(-c3ccccc3)nc2-c2ccc(Cl)cc2)cc1 | 8.51%
20 | COc1ccc(OC)c(Nc2nc(-c3ccc(O)c(O)c3)cs2)c1 | -40.2%
21 | Cc1ccc(Nc2nc(-c3ccc(O)cc3O)cs2)nc1 | 151% (active)
22 | CCCC1NC(=S)NC(C)=C1C(C)=O (centres undefined) | -10.8%

Row | SMILES | activation
23 | O=C(/C=C/c1ccccc1)c1ccoc1 | 0.93%
24 | COc1ccc(CCNc2nc(-c3cccc(NC(C)=O)c3)cs2)cc1OC | 13%
25 | Cc1ccc(S(=O)(=O)/N=C(/Nc2ccc3[nH]c(=O)[nH]c3c2)c2ccccc2)cc1 | -13.5%
26 | CSCCC(Nc1nc2ccccc2s1)C(=O)O (centres undefined) | -7.07%
27 | Cc1cc(C)n(CCNCc2c(C(=O)N3C[C@@H](C)O[C@@H](C)C3)nc3ccc(Cl)cn23)n1 | 13.1%
28 | Brc1ccc(-c2csc(N/N=C/c3ccc4c(c3)OCO4)n2)cc1 | -0.09%
29 | CCOC(=O)CSc1nnc(-c2ccc([N+](=O)[O-])cc2)o1 | 5.38%
30 | CCCCN(C(=O)COc1ccc(NC(C)=O)cc1)C1CCS(=O)(=O)C1 (centres undefined) | 6.89%
31 | CCNc1nc(-c2cc3ccccc3o2)cs1 | 188% (active)
32 | COC(=O)c1nc2ccccc2s1 | -8.64%
33 | COc1ccc(-c2csc(Nc3ccccn3)n2)cc1 | 205% (active)
34 | Cc1cccc(-n2c(=O)c3c(C)c(C)sc3n(CC(N)=O)c2=O)c1 | -15.7%
35 | CCc1ccc(-c2nnn(Cc3nc4ccccc4s3)n2)cc1 | 0.38%
36 | O=C(Nc1ccc(F)cc1)N1CCCC(c2nc3c(nnn3Cc3ccccc3Cl)c(=O)[nH]2)C1 (centres undefined) | -4.96%
37 | COC(=O)c1cc2n(n1)CCCNC2=O | -7.46%
38 | Cc1ccc(-n2cc3ccc([N+](=O)[O-])cc3n2)cc1 | 179% (active)
39 | CN(C)CCn1c(=S)[nH]c2ccc(Cl)cc2c1=O | -6.45%
40 | Cc1nn(-c2ccccc2)c2c1C(c1cccc([N+](=O)[O-])c1)N(c1ccccc1)C(=O)N2 (centres undefined) | 11.7%
41 | Cc1cnc(C(=O)N2CCCC(C(=O)c3ccc(C(F)(F)F)cc3)C2)cn1 (centres undefined) | 23%
42 | Cc1cccc(N(CC(=O)Nc2ccc(-c3nc4ccc(C)cc4s3)cc2)S(C)(=O)=O)c1 | 104%
43 | CC(C)(C)NC(=O)CN(C(=O)c1ccc(Cl)nc1)c1cccc2ccccc12 | -19.3%
44 | Cc1ccc(-c2csc(NNC(=O)c3ccccc3)n2)cc1 | 3.5%

Row | SMILES | activation
45 | CCOCCCN(C(=O)Cn1nnc(-c2ccc(OC)c(OC)c2)n1)C(CC)C(=O)NC1CCCC1 (centres undefined) | 7.01%
46 | NC(=NC(=O)c1ccccc1)N1CCOCC1 | 9.73%
47 | O=C(CN1CCN(c2ccccn2)CC1)N1CCc2ccccc21 | 30.9%
48 | O=C(Nc1ccc(Cl)cn1)Nc1cccs1 | 25.6%
49 | CCC(=O)NC(=Nc1nc2ccccc2s1)NC(=O)CC | 147% (active)
50 | O=[N+]([O-])c1ccc2[nH]c3c(c2c1)CCCC3O (centres undefined) | -8.34%
51 | Cn1nnnc1SCC(=O)NNC(=O)c1ccc(Br)cc1 | -3.54%
52 | COCCNC(=O)c1ccc(N2CCC3(CC2)OCCO3)c([N+](=O)[O-])c1 | 5.47%
53 | Cc1cc(NC(=O)CSc2nc3c(cc2C#N)CCCCC3)no1 | 191% (active)
54 | O=C(CSc1ccccc1)Nc1ccc(C(=O)Nc2cccc(O)c2)cc1 | 37.6%
55 | CC(C)C(=O)OCC(=O)Nc1ccc2c(c1)CCC2 | 5.67%
56 | c1ccc(-c2[nH]ncc2-c2nc3ccccc3[nH]2)cc1 | -1.2%
57 | c1ccc2sc(NN=C3CCCC3)nc2c1 | 193% (active)
58 | CCN(CC)CCNC(=O)c1sc2ncn(CC(=O)Nc3ccc(C)c(Cl)c3)c(=O)c2c1C | 11.4%
59 | NC1=NC(=O)C(Cc2cccc(Cl)c2)S1 (centres undefined) | 11.8%
60 | c1ccc(-n2ncc3c(N4CCCC4)ncnc32)cc1 | 160% (active)
61 | COc1ccc(-c2nnc(SCC(=O)c3cccs3)o2)c(OC)c1 | 142% (active)
62 | CCOC(=O)c1c(/N=C/C2C(=O)CC(C)(C)CC2=O)sc(C)c1C | 2.63%
63 | CN(C)S(=O)(=O)c1ccc2oc(SCC(=O)Nc3ccccc3F)nc2c1 | 135% (active)
64 | Cc1cc(C)nc(N/N=C/c2c(C)oc3ccccc23)n1 | 22.1%

Reference: PubChem BioAssay AID1276 (Columbia University Molecular Screening Center, 2008)
